In PubChem BioAssay AID778 (Sanford-Burnham Center for Chemical Genomics, 2007):
Out of some 96,000 compounds screened, about 20,000 (21%) were called active.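 The calls were made as follows: active = CYP2C19 inhibition above a set limit at 5 µM in the primary screen (cut at about 50% in these data); inactive = the rest.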 Only a sample is shown.

molecular target: Cytochrome P450 2C19 (Homo sapiens) (UniProt P33261); test: blockers of cytochrome P450 2C19 activity – biochemical, luminescence, ADME assay, primary screen (AID 778); conditions: CYP2C19 Supersomes, luciferin-H EGE luminescence, 30 min; at 5 µM; hits give high values;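 also: plate controls were negative control wells for no effect and 2.5 mM tranylcypromine positive control for full effect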
Sequence (P33261 whole entry, looked up): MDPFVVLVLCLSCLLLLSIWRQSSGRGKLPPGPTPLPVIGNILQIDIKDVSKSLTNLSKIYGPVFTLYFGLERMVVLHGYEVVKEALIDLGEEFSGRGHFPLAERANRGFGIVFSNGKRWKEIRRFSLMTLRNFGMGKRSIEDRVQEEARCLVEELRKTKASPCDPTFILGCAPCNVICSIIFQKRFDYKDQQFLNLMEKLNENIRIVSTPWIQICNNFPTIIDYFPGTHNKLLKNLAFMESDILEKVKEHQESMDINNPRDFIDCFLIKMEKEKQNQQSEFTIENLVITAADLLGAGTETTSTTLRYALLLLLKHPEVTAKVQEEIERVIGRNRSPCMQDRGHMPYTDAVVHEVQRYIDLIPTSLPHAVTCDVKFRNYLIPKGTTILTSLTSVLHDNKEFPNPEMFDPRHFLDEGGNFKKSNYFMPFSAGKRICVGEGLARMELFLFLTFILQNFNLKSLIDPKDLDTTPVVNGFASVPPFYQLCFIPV

Compound	inhibition
Cc1ccc(SCC(=O)c2sc(-c3ccccc3)nc2C)cc1	60.9% (active)
O=C(CSC1=NCCS1)Nc1nc(-c2ccccc2)cs1	22% (inactive)
COc1ccc2c(Cl)c(C(=O)NCc3ccco3)sc2c1	18.6% (inactive)
CCN(CC)S(=O)(=O)c1ccc(N(C)Cc2ccc(C(F)(F)F)cc2)nc1	85.1% (active)
CCc1ccc(NC(=O)CS(=O)CC(=O)NCCCc2ccccc2)cc1 (stereo unspecified)	2.7% (inactive)
CCOc1ccc(Cn2nnc(C(=O)Nc3ccc(OC)cc3OC)c2N)cc1	-21.9% (inactive)
Cc1cc(Cl)ccc1N1C(=O)CC(SCCC(=O)O)C1=O (stereo unspecified)	7.1% (inactive)
O=C(CCCN1C(=O)c2cccc3cccc(c23)C1=O)N1CCN(Cc2ccc3c(c2)OCO3)CC1	78.8% (active)
CN(CC(=O)NC1CCCCC1)S(=O)(=O)c1ccc(Br)s1	11.4% (inactive)
O=C(c1ccc(Cl)cc1)c1ccc(OCC(O)CN2CCCCC2)cc1 (stereo unspecified)	8.8% (inactive)
Nc1nnnn1/N=C/c1cccs1	1.7% (inactive)
COC(=O)c1ccccc1NC(=O)CN(Cc1ccccc1)S(C)(=O)=O	17.1% (inactive)
CCCCNC(=O)CSc1nc2ccc(NC(=O)CSc3nnc(COc4ccccc4C)n3C)cc2s1	19.1% (inactive)
CCC(=O)N1c2ccc(S(=O)(=O)CCC(=O)N3CCN(c4ccccc4)CC3)cc2CC1C (stereo unspecified)	26.2% (inactive)
CCC(C(=O)Nc1ncccn1)(C(F)(F)F)C(F)(F)F	-8.1% (inactive)
O=C(OCCO)c1cc(Cl)c(C(=O)OCCO)cc1Cl	15.6% (inactive)
Cc1noc(C)c1CSc1nnc2ccc3ccccc3n12	23.4% (inactive)
CCOC(=O)N1CCC(Nc2c(NCCN3CCN(c4cccc(Cl)c4)CC3)c(=O)c2=O)CC1	2.4% (inactive)
Cc1ccc(Nc2nc(C)cc(C)c2C(N)=O)cc1	7.6% (inactive)
Cc1cc(NC(=O)CN2CCC(O)(c3cccc(F)c3)CC2)no1	34.5% (inactive)
O=C(Nc1ccncc1)c1cc2ccccc2o1	99.6% (active)
COc1ccc(N2C(=O)CCC(C(=O)N(C)C3CCCCC3)C2c2ccc(OC)c(OC)c2)cc1 (stereo unspecified)	20.3% (inactive)
CCOC(=O)NC(C(F)(F)F)(C(F)(F)F)P(=O)(c1ccccc1)c1ccccc1	-3.8% (inactive)
CC(NC(=O)C1CCC(CNc2c(N3CCOCC3)c(=O)c2=O)CC1)c1ccccc1 (stereo unspecified)	-2.1% (inactive)

Compound	inhibition
CCC(C)(C)n1nnnc1C(c1cccs1)N1CCN(c2nc3ccccc3s2)CC1 (stereo unspecified)	49.9% (inactive)
CC(=O)c1c(C)n(-c2ccc(N(C)C)cc2)c2ccc(OCC(N)=O)cc12	18.6% (inactive)
CC(C)(C)NC(=O)Cn1nnc(-c2ccccc2Cl)n1	45% (inactive)
CCOC(=O)CCc1c(C)c2ccc(OCc3nn[nH]n3)c(C)c2oc1=O	0% (inactive)
CCOC(=O)N1CCC(NC(=O)Cc2cn(C)c3ccccc23)CC1	-8.8% (inactive)
Cc1nnc(SCC(=O)NC(=O)NC2CCCC2)n1N	3.5% (inactive)
COc1ccc(-n2ncc3c(N4CCc5ccccc54)ncnc32)cc1	-2.2% (inactive)
c1csc(CN2CCN(Cc3cccs3)C2c2cccs2)c1	16.8% (inactive)
FC(F)(F)c1nnc2ccc(N3CCN(c4ccccc4)CC3)nn12	27.9% (inactive)
O=C(CN1CCN(S(=O)(=O)c2ccc(F)cc2)CC1)Nc1ccccc1F	57.1% (active)
Cn1cnc([N+](=O)[O-])c1Sc1ccccc1	30.3% (inactive)
O=C(NC(=O)c1ccccc1)NC(=O)c1ccccc1	21.7% (inactive)
O=C(Cn1cc(C(=O)c2cccs2)c2ccccc21)NCc1cccs1	91.3% (active)
COc1ccc(-n2nnnc2SCC(=O)c2ccc(OC)c(OC)c2)cc1	66.5% (active)
CCC(C)(C)n1nnnc1C(c1cccs1)N1CCN(Cc2ccccc2)CC1 (stereo unspecified)	61.8% (active)
Cc1ccc(-c2nc(CS(=O)CC(=O)N3CCN(c4ncccn4)CC3)c(C)o2)cc1 (stereo unspecified)	24.1% (inactive)
O=S(=O)(Nc1nccs1)c1ccc2c(c1)OCCO2	56.7% (active)
CCC(C)Sc1nnc(-c2c[nH]c3ccccc23)n1CCOC (stereo unspecified)	15.6% (inactive)
Cc1ccc(C(CC(=O)O)Nc2nc(N3CCCCC3)nc(N3CCCCC3)n2)cc1 (stereo unspecified)	11.1% (inactive)
Cc1ccc(S(=O)(=O)C2(S(=O)(=O)c3ccc(C)cc3)CCCC2)cc1	83.3% (active)
Cc1ccc(S(=O)(=O)N/N=C\c2cc3c(cc2[N+](=O)[O-])OCO3)cc1	-11% (inactive)
COc1ccccc1N1CCN(C(=O)c2cc(-c3ccc(Br)cc3)on2)CC1	-2.9% (inactive)
CCCn1c(SCC(=O)c2ccc3c(c2)OCCO3)nnc1C(C)C	16.5% (inactive)
COc1ccc(CCN2C(=O)c3[nH]nc(-c4ccccc4O)c3C2c2ccc(C)cc2)cc1OC (stereo unspecified)	21.1% (inactive)

Compound	inhibition
Cc1ccc(N2C(=O)CC(NCc3ccc4c(c3)OCO4)C2=O)cc1Cl (stereo unspecified)	85% (active)
O=C(CSCc1ccc([N+](=O)[O-])cc1)NCCSCc1ccccc1	21.3% (inactive)
Cc1ccccc1-n1nc(C)c2cc(C(=O)NC3CC3)sc21	61.4% (active)
Cn1c(C(=O)NCCCN2CCN(c3cccc(Cl)c3)CC2)cc2c(=O)n(C)c3ccccc3c21	18% (inactive)
Fc1cnc(N2CCOCC2)nc1NCc1ccccc1	46.1% (inactive)
O=S(=O)(Cc1cc(Sc2ccccc2)nc(-c2ccccc2)n1)c1ccccc1	50.5% (active)
CCc1nnc(NC(=O)c2nc3nccc(C)n3n2)s1	0.6% (inactive)
O=C(O)CCC(=O)NCc1ccc(C(=O)O)cc1	3.2% (inactive)
O=C(Nc1ccccc1-c1nnn(CC(=O)N2CCN(c3ccccc3)CC2)n1)c1cccs1	47.5% (inactive)
COc1ccc(OC)c(C2N(c3ccccn3)C(=O)C3CCCN32)c1 (stereo unspecified)	-2.4% (inactive)
CCOC(=O)C(CCOc1cccc(CC)c1)C(=O)OCC	42% (inactive)
Cc1ccc2oc(=O)c3cnn(CC(=O)N4CCN(c5ccccn5)CC4)c3c2c1	10.9% (inactive)
CCC(=O)Nc1ccccc1C(=O)N1CCN(Cc2ccccc2)CC1	65% (active)
COc1ccc(C(=O)CSc2n[nH]c(N)n2)cc1	4.5% (inactive)
CC(C)(C)NC(=O)COc1ccc(CNc2ccc3[nH]c(=O)[nH]c3c2)cc1	11.8% (inactive)
O=C(c1ccccn1)c1ncc(C(F)(F)F)cc1Cl	44.3% (inactive)
COc1ccc(-c2noc(CN(C)S(=O)(=O)c3ccc(C)cc3)n2)cc1	40.2% (inactive)
Cn1nc([N+](=O)[O-])nc1Sc1ccc(C(C)(C)C)cc1	97.1% (active)
Cc1cc(C)nc(NC(=O)Nc2ccccc2C(F)(F)F)n1	21% (inactive)
CCCSC1=C(C#N)C(c2ccccc2C)C(C(=O)OC)C(=O)N1 (stereo unspecified)	41% (inactive)
CC(C)CCNC(=O)CN(C(=O)Cn1nnc(-c2ccc(F)cc2)n1)C1CCCC1	17.8% (inactive)
CSc1nnc2c(n1)OC(c1cn(C)c3ccccc13)N(C(C)=O)c1ccccc1-2 (stereo unspecified)	0.8% (inactive)
COc1ccc2nc(NC(=O)c3ccc(Br)s3)sc2c1	6.2% (inactive)
CCOC(=O)CN(Cc1ccc(OC)c(OC)c1)S(=O)(=O)c1ccc(OC)cc1	81.1% (active)

Compound	inhibition
CSc1cccc(NC(=O)CSc2ccccc2)c1	83.5% (active)
CN=C1SC(CC(=O)Nc2ccc(C(=O)O)cc2)C(=O)N1C (stereo unspecified)	-4.9% (inactive)
CC(N=Cc1nc(-c2ccccc2)oc1O)c1ccccc1 (stereo unspecified)	71.8% (active)
C=CCOc1c2ccc(C(=O)N(CC)c3ccc(OC)cc3)cc2nn1C	44.1% (inactive)
CCOC(=O)c1cnc2sccn2c1=O	-11.8% (inactive)
COc1ccccc1N1CCN(CCCCOc2ccc(F)cc2)CC1	13.1% (inactive)
Nn1c(Cc2cccc3ccccc23)nnc1SCC(=O)N1CC(=O)Nc2ccccc21	-8.7% (inactive)
COc1ccc(C(C)=O)cc1CN1C(=O)NC2(CCCCC2C)C1=O (stereo unspecified)	33.8% (inactive)
CCOC(=O)c1sc(N(Cc2ccccc2)C(=O)CN2C(=O)CN(C)C2=O)nc1C	14.5% (inactive)
c1csc(-c2cn3c(n2)SCC3)c1	-13.7% (inactive)
CSC1=N/C(=C\c2ccc3c(c2)OCO3)C(=O)S1	0.4% (inactive)
Cc1ncc(CC(=O)n2cc(C(=O)c3cc(Cl)ccc3O)cn2)s1	61% (active)
Cc1nn(Cc2ccc(F)cc2)c(C)c1NC(=O)c1noc2c1CCc1ccccc1-2	1% (inactive)
CCOC(=O)c1sc(=S)n(-c2cccc(OC)c2)c1N	31.5% (inactive)
COc1cccc(C(=O)Nc2ccc(NC(=O)c3ccco3)cn2)c1	38.7% (inactive)
CC(C)c1ccc(C(=O)NCCCc2ccccc2)cc1	14.8% (inactive)
c1ccc(CSCCc2ccncc2)cc1	99.8% (active)
Cc1nnc(N(Cc2ccco2)C(=O)c2ccno2)s1	80.5% (active)
CC(C)(C)c1ccc(OC2=CS(=O)(=O)c3ccccc32)cc1	65.2% (active)
CCCCc1nnc(NC(=O)CSc2nc(C)cc(=O)[nH]2)s1	4.3% (inactive)
CCC(=O)Nc1sc(C(=O)N2CCCCC2)c(C)c1C#N	19.7% (inactive)
CC(=O)Nc1ccc(NC(=O)c2sc3nc4c(c(-c5ccc(C)cc5)c3c2N)CCC4)cc1	-6.7% (inactive)
COc1ccc(CNC(=O)c2c(C)cc(=O)oc2C)cc1OC	5.4% (inactive)
O=C(Cc1ccc2c(c1)CCCC2)Nc1ccccc1Cl	27.1% (inactive)
